CHX counter = counter-screen hit for Shiga toxin inhibitors, cycloheximide | max response, % | 12% of 300,000 active | cell reporter, cycloheximide protein synthesis inhibition counterscreen; in the data active means max response mostly above about 13%, no sharp cut-off; inactive means mostly below about 14%; further: read at 38.3 µM for the half of the compounds with a filed dose; 0% is about no effect
Shiga toxin inh = blocks Shiga toxin action in Vero cells; Vero cells, Shiga toxin protein synthesis inhibition reporter; inhibition, % at 38.7 µM; 9.2% of 290,000 active; AID 2315; in the data active means inhibition mostly above about 28%, no sharp cut-off; inactive means mostly below about 43%; further: 0% is about no effect
FMDV antiviral = blocks foot and mouth disease virus; Potency, µM (titrated, usually from 57.9 µM), without a hit: at the top dose activity change, negative = inhibition, actives largely listed as inhibitors; 1.2% of 410,000 active; FMDV antiviral cell-based qHTS; calls by dose curve; tested in HEK293T cells; further: read-out not given here; potency means the concentration at half of the fitted maximal effect; on the % scale 0 is the no-effect control and ±100 the full control effect; nearly all actives have a fitted effect of over 45% in size
Sm TGR block = blocks Schistosoma mansoni thioredoxin glutathione reductase; 3% of 360,000 active; Potency, µM (series often up to 114 µM), for the others: at the top dose activity change, negative = inhibition, hits mostly inhibitors; purified TGR, DTNB reduction, TNB absorbance 405 nm; Q962Y6; AID 485364; active means well fitted inhibition curve with a large enough effect; inconclusive means small, poorly fitted or top-dose-only effect; inactive means no such curve, though single readings can be large or run the other way; further: potency means the concentration at half of the fitted maximal effect; on the % scale 0 is the no-effect control and ±100 the full control effect; nearly all actives have a fitted effect of over 60% in size
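Kinetic colorimetric format: TGR-catalysed, NADPH-driven DTNB reduction monitored via TNB absorbance. Enzyme dispensed at 20 nM; compound exposure 15 min at room temperature before reaction start.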
Active calls of the source: *; ? = inconclusive; · = not tested or not shown; + = active, no number. A selection: hits, their analogues and other compounds. The true share with any hit is near 12%.

SMILES	CHX counter	Shiga toxin inh	FMDV antiviral	Sm TGR block
COc1ccc(/C=N/NC(=O)Cn2nnc3ccccc32)cc1OC	22*	32*	10%	-4%
FC(F)(F)c1cnc(-c2cnc(-c3cccnc3)nc2)c(Cl)c1	48*	116*	47%	17%
COc1cc(-c2c(-c3ccc4c(c3)OCO4)noc2-c2ccsc2)ccc1F	15*	18	6%	-12%
Cc1ccc(C(=O)n2nc(-c3ccco3)nc2N)cc1	-3	-26	?	?
O=C(Cn1cc(SCc2ccc(Cl)cc2)c2ccccc21)N1CCOCC1	26*	32*	14%	1%
Cc1cc(N2CCOCC2)nc2ccc(NC(=O)CCC(=O)N3CCN(c4ccc(F)cc4)CC3)cc12	4	25	-1%	-6%
Cc1ccccc1NC(=O)N1c2ccccc2CC1C (stereo not given)	9	56	12%	·
COc1ccc(NC(=O)CCSc2nnnn2C)cc1	25*	51	14%	-1%
Cc1cc(C(=O)N/N=C/c2ccc(C)s2)n[nH]1	29	86*	0%	-2%
COc1ccc(Cl)c2sc(NC(=O)c3ccc(S(=O)(=O)N4CCOCC4)cc3)nc12	·	·	-25%	4%
C[C@H]1[C@H](C)CC[C@]2(C=O)CC[C@]3(C)C(=CC[C@@H]4[C@@]5(C)C[C@@H](O)[C@H](O)[C@@](C)(CO)[C@@H]5CC[C@]43C)[C@H]12	-7	11	·	·
O=C(NNC(=S)Nc1ccc(Br)cc1)c1ccccc1	23*	34	44%	5%
COc1ccc(Nc2nc(N)nc(CSc3nnc(N)s3)n2)cc1	26*	34	41%	2%
CCOC(=O)C(C)n1cnc2c(nnn2-c2ccc(OC)cc2)c1=O (stereo not given)	32*	86*	22%	-1%
Cc1nc2c(OCc3ccc(C#N)cc3)cccn2c1N(C)C(=O)CCC1CCCC1	·	·	22µM*	·
Clc1ccccc1C1SCC2Nc3ccccc3CN21 (stereo not given)	49*	47	14%	2%
Cc1ccc(/C=N/NC(=O)CSc2nc3ccccc3s2)o1	12*	25	19%	-22%
COc1ccc(/C=N/n2c(-c3ccco3)nc3ccccc3c2=O)cc1	28	45*	0%	-3%
CN(C)/C=C/C(=O)c1cc(F)cc(C(F)(F)F)c1	1	-1	2%	·
O=C(Nc1ccc(N2CCN(C(=O)c3cccs3)CC2)cc1)c1ccccc1F	7	27	-5%	-8%
O=C(Nc1ccccc1F)c1coc(=O)c(Br)c1	51*	+	-27%	-30%
O=C(Nc1ccc(S(=O)(=O)N2CCCCC2)cc1)c1ccc(Cl)nc1	·	·	40µM*	·
CCn1c(=O)n(-c2ccc(F)c(Cl)c2)c(=O)c2c3c(sc21)CN(C(C)=O)CC3	·	·	-9%	2%
O=C(CSc1ccc2ccccc2n1)c1ccc2c(c1)OCO2	53*	104*	5%	14%
CN(C)C(=O)Nc1ccc(Oc2ccc(Cl)cc2)cc1	20*	14	·	·
SMILES	CHX counter	Shiga toxin inh	FMDV antiviral	Sm TGR block
CCN1CCN(C(=O)/C=C/c2ccc(C(C)C)cc2)CC1	·	·	32%	·
COc1ccc(C(=O)NC(=C(Cl)Cl)S(=O)(=O)c2ccc(C)cc2)cc1	22*	39	-4%	?
CC(C)(C)c1ccc(-c2nc(-c3ccncc3)no2)cc1	32*	63*	?	-3%
OC(Cc1nc2ccccc2[nH]1)c1ccccc1Cl (stereo not given)	49*	107*	·	-2%
CC(=O)c1ccc(NC(=O)c2ccc3c(=O)n4c(nc3c2)CCCCC4)cc1	7	16	?	-14%
COc1ccc(/C=N/NC(=O)c2nn(C)cc2Br)cc1CSCc1ccco1	31*	38*	-15%	?
COc1ccc(CCNC(=O)CCc2nnc(Cc3ccc4c(c3)OCO4)o2)cc1	-3	9	-8%	?
CCCN1C2CCCC1CC(NC(=O)c1ccc(C(C)(C)C)cc1)C2 (stereo not given)	13*	81	25%	12%
COc1ccc(OC)c(-c2cc(C(=O)Nc3cnn(Cc4ccc(Cl)cc4Cl)c3)no2)c1	·	·	-19%	8%
CCS(=O)(=O)N1CCN(c2ccccc2)CC1	1	-3	-9%	2%
COCCNc1oc(/C=C/c2ccccc2OC)nc1S(=O)(=O)c1ccccc1	26	17	-19%	13µM*
Cc1cccc(C(=O)Nc2ccc3c(c2)nc(C)n3C)c1	39*	41*	-19%	0%
COc1ccc(-c2nc3cnc(N(C)C)nc3n(C[C@H]3CCCO3)c2=O)cc1	·	·	1%	·
CCOc1ccc(S(=O)(=O)N2CCN(c3cc(Cl)ccc3Cl)CC2)c2ccccc12	·	·	-14%	-1%
CCOn1c(=O)c(-c2ccccc2)[n+]([O-])c2ccccc21	-2	-2	-6%	2%
CCC(C)(C)NC(=O)CN(C(=O)CNS(=O)(=O)c1ccccc1)c1ccc2c(c1)OCCO2	1	-9	11%	-3%
Cc1cc(C)nc(N/N=C/c2cn[nH]c2-c2ccccc2)n1	2	-3	-10%	-2%
CN(C)/C=C1\NC(=S)N(c2ccccc2)C1=O	1	34	-14%	?
NC(=O)c1cc2c(s1)-c1cc(Cl)ccc1SC2	20*	51	50%	4%
CCOc1ccc(CNC(=O)c2sc3nc(C)cc(C)c3c2-n2cccc2)cc1	·	·	8%	16%
COc1ccc(-c2cc(C)no2)cc1S(=O)(=O)N(C)c1cccc(C)c1	20	-5	-7%	9%
COc1ccccc1/C=C(/CC(=O)NCc1ccc2c(c1)OCO2)c1nc2ccccc2s1	20*	67*	5%	-8%
Cc1cccc(C(=O)NC(=S)NNC(=O)c2cccs2)c1	12	25*	-12%	?
CCN(CC)c1ccc(CNCCCSc2nnnn2C)cc1	·	·	-15%	-2%
Cc1ccc(O)c(NC(=O)c2nc3nc(C)cc(C(F)F)n3n2)c1	·	·	-9%	19%
SMILES	CHX counter	Shiga toxin inh	FMDV antiviral	Sm TGR block
Cc1nn(C)c(C)c1/C=C/C(=O)c1cccs1	·	·	13%	·
O=C(Nc1ccccc1)N(O)c1ccc(Cl)cc1	49*	98*	30%	-27%
COc1cccc(CNc2cc(CSc3ccc(Cl)cc3)nc(C)n2)c1	0	-14	13µM*	2%
CCOC(=O)c1c(NC(=O)/C=C/C(=O)O)sc(C)c1-c1ccc(C(C)(C)C)cc1	3	18	18µM*	-2%
COc1ccc(CCNC(=O)CCCn2c(=O)c3ccccc3n(Cc3ccccc3)c2=O)cc1OC	·	·	0%	3%
CC(=O)N[C@@H](Cc1c[nH]c2ccccc12)C(=O)OCC(=O)NCc1ccc2c(c1)OCO2	6	1	-2%	7%
CCOC(=O)N/C(N)=N/c1nc2ccccc2s1	34*	66*	-28%	0%
CCCCNC(=O)Cn1c(=O)cc(C)c2c(C)nn(-c3cccc(Cl)c3C)c21	·	·	11%	?
